These results are taken from PubChem BioAssay (NCI).

Test systems include HT29 colon; SNB-75 CNS; SNB-19 CNS; U251 CNS; PC-3 prostate; SK-MEL-5 melanoma; UACC-62 melanoma; LOX IMVI melanoma; SK-MEL-28 melanoma; SK-MEL-2 melanoma; EKVX NSCLC; SN12C renal; UO-31 renal; TK-10 renal; ACHN renal; CAKI-1 renal; A498 renal; CCRF-CEM leukemia; MOLT-4 leukemia; SR leukemia.
What all share (assay): NCI-60 one-dose screen, 48 h (100 = growth as untreated, 0 = no growth, -100 = all killed)
Conditions in all cases: 10 µM unless noted

This is part of a sample that, as a whole, favours compounds with a hit. Of some 83,000 tested, about 20% had one in any assay.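 Cells were grown in 96-well plates and exposed to the test compound at a single concentration for 48 hours; results are reported as percent growth, with values below 10 considered active.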 Values without a mark were called inactive. The source made the active and inactive calls.

As to `CN(C)c1nc(-c2ccco2)n2nc(-c3ccco3)cc2n1`, the growth was 96.9% in the test with HT29 colon; 81.8% with SNB-75 CNS; 98.9% with SNB-19 CNS; 88.9% with U251 CNS; 84.4% in the test with PC-3 prostate; 81.8% in the test on SK-MEL-5 melanoma. Further, the growth with UACC-62 melanoma was 82.2%; with LOX IMVI melanoma, 75.8%; in the test on SK-MEL-28 melanoma it was 119%; in the test with SK-MEL-2 melanoma, 122%; with EKVX NSCLC, 77%; with SN12C renal, 93.4%. Also, the growth was 40.5% in the test on UO-31 renal; 90.3% in the test on TK-10 renal; 96.5% with ACHN renal; 90.7% in the test with CAKI-1 renal; 79.9% with A498 renal; 93% in the test on CCRF-CEM leukemia. Moreover, the figures for the growth with MOLT-4 leukemia and in the test on SR leukemia were 97.3% and 73.8%, respectively.
For `Cc1nn(-c2ccc(Br)cc2)c2nc3c(nc12)C(=O)C(=O)c1ccccc1-3`, the growth is 99.8% in the test with HT29 colon; 85.7% with SNB-75 CNS; 92.5% in the test with SNB-19 CNS; 103% in the test with U251 CNS; 87.7% with PC-3 prostate; 89.6% with SK-MEL-5 melanoma. Moreover, the growth is 90.6% in the test with UACC-62 melanoma; 88.1% in the test with LOX IMVI melanoma; 96.3% in the test on SK-MEL-28 melanoma; 102% with SK-MEL-2 melanoma; 80% with EKVX NSCLC; 95.5% in the test on SN12C renal. Besides, the growth in the test with UO-31 renal was 63.7%; in the test with TK-10 renal it was 140%; in the test on ACHN renal, 93.1%; in the test with CAKI-1 renal, 94.9%; with A498 renal it was 106%.
On to `CC(=O)NCCSC(=O)C(=O)SCCNC(C)=O`, for which the growth was 120% with HT29 colon; 93% in the test on SNB-75 CNS; 104% in the test with SNB-19 CNS; 108% in the test on U251 CNS; 109% in the test with PC-3 prostate; 104% in the test with SK-MEL-5 melanoma. Moreover, the growth was 99.4% with UACC-62 melanoma; 104% in the test with LOX IMVI melanoma; 118% in the test on SK-MEL-28 melanoma; 19% in the test on SK-MEL-2 melanoma; 101% in the test on EKVX NSCLC; 99.4% in the test on SN12C renal. In addition, the growth in the test on UO-31 renal is 95.7%; in the test with TK-10 renal it was 128%; with ACHN renal it was 108%; with CAKI-1 renal it was 105%; in the test with A498 renal, 104%; in the test with CCRF-CEM leukemia, 119%. The values for the growth in the test on MOLT-4 leukemia and with SR leukemia were 112% and 114%, respectively.
As for `COc1cc(OC)c2cc(C(=O)O)c(=O)oc2c1`, the growth with HT29 colon was 119%; with SNB-75 CNS, 125%; in the test on SNB-19 CNS it was 98%; with U251 CNS, 109%; in the test on PC-3 prostate, 127%; with SK-MEL-5 melanoma, 94.6%. Further, the growth with UACC-62 melanoma is 95.5%; in the test on LOX IMVI melanoma, 67%; with SK-MEL-28 melanoma it was 118%; with SK-MEL-2 melanoma, -11% (active); with EKVX NSCLC it was 98.2%; in the test with SN12C renal, 108%. Besides, the growth is 80.7% in the test on UO-31 renal; 90.6% in the test on TK-10 renal; 107% with ACHN renal; 85.9% in the test on CAKI-1 renal; 102% with A498 renal; 113% with CCRF-CEM leukemia. The growth in the test on MOLT-4 leukemia was 74.9%; with SR leukemia, 115%.
`O=C1c2nsnc2C(=O)c2c(F)c(F)c(F)c(F)c21`: the growth with HT29 colon was -54.8% (active); with SNB-75 CNS it was -76.4% (active); in the test with SNB-19 CNS it was -86.8% (active); in the test on U251 CNS it was -76.3% (active); in the test on PC-3 prostate it was 7.59% (active); in the test on SK-MEL-5 melanoma it was -61.1% (active). Further, the growth was -86.9% (active) in the test on UACC-62 melanoma; -49.4% (active) in the test on LOX IMVI melanoma; -92.5% (active) in the test on SK-MEL-28 melanoma; -75.4% (active) in the test with SK-MEL-2 melanoma; -13.9% (active) in the test on EKVX NSCLC; -94.8% (active) with SN12C renal. The growth in the test on UO-31 renal is -86.9% (active); in the test with TK-10 renal it was -98.9% (active); in the test with ACHN renal, -97.3% (active); in the test on CAKI-1 renal, -75.9% (active); with A498 renal, 10.1%; in the test on CCRF-CEM leukemia, 6.36% (active). The growth with MOLT-4 leukemia was -26.6% (active).
With `O=C(CCc1nnc2sc(-c3ccc(Cl)cc3Cl)nn12)c1nc2ccccc2[nH]1`, the growth was -12.9% (active) with HT29 colon; -45.8% (active) in the test with SNB-75 CNS; 7.75% (active) in the test on SNB-19 CNS; -83.1% (active) with U251 CNS; -38.5% (active) in the test on PC-3 prostate; -70.2% (active) in the test on SK-MEL-5 melanoma. The growth in the test with UACC-62 melanoma is -85.1% (active); with LOX IMVI melanoma, -58% (active); with SK-MEL-28 melanoma it was -60.1% (active); with SK-MEL-2 melanoma, -68.9% (active); in the test with EKVX NSCLC it was -29.7% (active); in the test on SN12C renal, -36.7% (active). Besides, the growth in the test on UO-31 renal is -72.6% (active); with TK-10 renal, -83.2% (active); in the test with ACHN renal, -89.7% (active); with CAKI-1 renal it was -54.2% (active); in the test with A498 renal it was -74.9% (active); in the test on MOLT-4 leukemia, 1.48% (active).
As to `Cn1c(=O)c2nc(SCc3ccccc3)n(C)c2n(C)c1=O`, the growth is 113% in the test with HT29 colon; 104% in the test with SNB-75 CNS; 89.4% in the test with SNB-19 CNS; 101% in the test with U251 CNS; 102% with PC-3 prostate; 101% with SK-MEL-5 melanoma. Further, the growth in the test with UACC-62 melanoma is 109%; with LOX IMVI melanoma, 99.1%; in the test with SK-MEL-28 melanoma, 119%; in the test on SK-MEL-2 melanoma, 101%; with EKVX NSCLC, 123%; in the test with SN12C renal it was 90.4%. Moreover, the growth was 98.3% in the test with UO-31 renal; 111% in the test on TK-10 renal; 99.1% with ACHN renal; 119% with CAKI-1 renal; 77.3% in the test with A498 renal; 122% with CCRF-CEM leukemia. Moreover, the growth is 106% in the test on MOLT-4 leukemia and 83.3% in the test on SR leukemia.
For the compound `S=c1[nH]nc2sc3ccccc3n12`, the growth in the test with HT29 colon is 101%; in the test with SNB-75 CNS, 81.6%; with SNB-19 CNS, 106%; in the test with U251 CNS it was 105%; in the test with PC-3 prostate, 112%; in the test with SK-MEL-5 melanoma, 106%. The growth in the test on UACC-62 melanoma was 97.4%; in the test with LOX IMVI melanoma it was 99.2%; with SK-MEL-28 melanoma it was 114%; in the test on SK-MEL-2 melanoma, 103%; in the test with EKVX NSCLC, 116%; with SN12C renal it was 103%. In addition, the growth was 84.2% in the test with UO-31 renal; 126% in the test with TK-10 renal; 99.2% in the test on ACHN renal; 110% in the test with CAKI-1 renal; 76.1% in the test on A498 renal; 100% in the test on CCRF-CEM leukemia. Besides, the growth is 92.7% in the test with MOLT-4 leukemia and 88.5% with SR leukemia.
